The panel holds about 79,000 compounds, 15% with a hit somewhere; the sample as a whole holds those more often. The source made the active and inactive calls. Cut-off read from the data, not from the text of the source: active = growth inhibition above about 70%; inactive = the rest.

The first test in a line: NCI Yeast Anticancer Drug Screen. Data for the sgs1 mgt1 strain (AID 161).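 Note: 0% = growth of cultures given vehicle only.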 Conditions: S. cerevisiae sgs1 mgt1 strain, at 50.0 µM, hits give high values. The gist of the method:
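Inhibition of yeast growth, normalised to vehicle-treated controls, is reported for a strain bearing genetic alterations in DNA damage repair.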
As to `O=C(OC1C2CCC2C2CC21)c1ccc([N+](=O)[O-])cc1[N+](=O)[O-]` (stereo not drawn), the growth inhibition was 59.1% (inactive).

For the compound `N#CCc1nc2c(s1)C(=O)c1ccccc1C2=O`, the growth inhibition was 41.8% (inactive).

`CC1=C(C(=S)Nc2ccc(Cl)c(C(=O)OC(C)C)c2)SCCO1`: the growth inhibition was 91.5% (active).

`O=C1C(Cl)=C(c2ccc([N+](=O)[O-])cc2)C(=O)c2c(O)cccc21`: the growth inhibition was 91.7% (active).

Turning to `CCOc1ccc2nc(C)cc(C)c2c1`, the growth inhibition was -0.25% (inactive).

Regarding `CN(C)CC(O)c1cc(-c2ccc(Cl)cc2)nc2c(Cl)cc(Cl)cc12` (stereo not drawn), the growth inhibition was 99.5% (active).

Turning to `CCCC(=S)N1CCOCC1`, the growth inhibition is -3.95% (inactive).

With `C/C(=C/CC1CCC2C3=CCC4CC(O)CCC4(C)C3CCC12C)C(C)C(C)C` (stereo not drawn), the growth inhibition is 59.1% (inactive).

As to `NCC(O)CSc1ccc(Cl)c(Cl)c1` (stereo not drawn), the growth inhibition is 18.8% (inactive).

In the case of `CCCCCCCCC(=O)NCCCNCCCNC(=O)CCCCCCCC`, the growth inhibition was 66.3% (inactive).

For the compound `O=C1c2ccc(O)cc2C(=O)c2c1ccc(O)c2O`, the growth inhibition was 83% (active).

As to `Clc1nc(Cl)c(Cl)c(-c2ccccc2)n1`, the growth inhibition was 89% (active).

On to `Cc1ccc(-c2c(C#N)c(-c3ccc(Cl)cc3)c(C#N)c(=O)n2NS(=O)(=O)c2ccccc2)cc1`, for which the growth inhibition is 69% (inactive).

As for `CC(CCC(=O)O)(c1cc(Br)c(O)c(Br)c1)c1cc(Br)c(O)c(Br)c1`, the growth inhibition was 81.5% (active).

With `N#CC(C(=O)CCCC(=O)Nc1ccc(Cl)cc1)c1ccccc1Cl` (stereo not drawn), the growth inhibition is 99% (active).

In the case of `Cc1ccc(S(=O)(=O)S/C(=N\c2ccccn2)Nc2ccccn2)cc1`, the growth inhibition was 58.6% (inactive).

Turning to `NC(=O)C1CCCN1C(=O)C1CCCN(Cc2cc(CN3CCCC(C(=O)N4CCCC4C(N)=O)C3)cc(CN3CCCC(C(=O)N4CCCC4C(N)=O)C3)c2)C1` (stereo not drawn), the growth inhibition was 59.5% (inactive).

On to `O=C(/C=C\c1cccc2ccccc12)c1ccccn1`, for which the growth inhibition is 98.8% (active).

In the case of `COC(=O)c1cccc2c1C(=O)c1ccccc1-2`, the growth inhibition was -5.9% (inactive).

For the compound `Cn1c(=S)c2[nH]c(SCCN3CCCCC3)nc2n(C)c1=O`, the growth inhibition was 99.2% (active).

Regarding `CN(C)CCCSc1c2ccccc2nc2cccc([N+](=O)[O-])c12`, the growth inhibition is 7.5% (inactive).

Regarding `CCCCCCCCN(CCCCCCCC)CC(O)c1cc(-c2ccc(Cl)cc2)nc2c(Cl)cccc12` (stereo not drawn), the growth inhibition is 35.6% (inactive).

On to `CCCCCCCCCCCCS`, for which the growth inhibition is 15.9% (inactive).

For the compound `COC(=O)c1nc(=S)[nH]c(C(=O)OC)c1C(=O)c1ccc([N+](=O)[O-])cc1`, the growth inhibition is 96.5% (active).

For `Cc1[nH]c2ccccc2c1C1=CC2(C)Nc3ccccc3C2C(C)(C)C1` (stereo not drawn), the growth inhibition is 92.3% (active).

Regarding `CCCCCCCCN(CCCCCCCC)CC(O)c1cc(-c2ccc(OC)cc2)nc2cc(Cl)ccc12` (stereo not drawn), the growth inhibition was 48.6% (inactive).

Turning to `O=C(CC(C[N+](=O)[O-])c1ccc2c(c1)OCO2)c1ccccc1` (stereo not drawn), the growth inhibition is 33.9% (inactive).

With `CN(C)CCN(C)CCC(=O)/C=C/c1ccccc1`, the growth inhibition was 99.5% (active).

Regarding `NC(N)=NC(N)=Nc1ccc(-c2ccccc2)cc1`, the growth inhibition was 2.45% (inactive).

As to `O=[N+]([O-])c1ccccc1NCCO`, the growth inhibition is -0.15% (inactive).

Turning to `Cn1c2c(c3ccccc31)CCN(CCN1CCN(c3cccc(Cl)c3)CC1)C2=O`, the growth inhibition is 87.8% (active).

In the case of `CC(=O)Oc1c2c(c(C)c3ccccc13)C(=O)c1cccnc1C2=O`, the growth inhibition is 98.7% (active).

`O=C(/C(=C/c1ccc2c(c1)OCO2)c1ccccc1)c1ccc(OCCN2CCCC2)cc1`: the growth inhibition is 31.1% (inactive).

Regarding `O=C1C(=O)c2cc(Cl)ccc2-c2ccc(Cl)cc21`, the growth inhibition was 94% (active).

`C/C(=N/NC(=O)Nc1ccc(N=Nc2ccccc2)cc1)c1cccnc1`: the growth inhibition is 19.6% (inactive).

As for `CC(Cl)C(=O)Nc1cc2ccccc2oc1=O` (stereo not drawn), the growth inhibition was 9.2% (inactive).

For the compound `CC(C)c1ccc2c(c1)CCC1C(C)(CN)CCCC21C` (stereo not drawn), the growth inhibition was 99.5% (active).

Consider `CN(NC1OC(=O)c2ccccc21)c1ccc(C(F)(F)F)cc1[N+](=O)[O-]` (stereo not drawn), for which the growth inhibition was 55.1% (inactive).

Turning to `CCCC(CC)c1c(O)c(O)c(C(CC)CCC)c(C(CC)CCC)c1C(CC)CCC` (stereo not drawn), the growth inhibition was 97.9% (active).

The nature of the next test: NCI Yeast Anticancer Drug Screen. Data for the cln2 rad14 strain (AID 165).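 Note: 0% = growth equal to vehicle treated cultures.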 Conditions: S. cerevisiae cln2 rad14 strain, at 5.0 µM (retest, dose inferred, filed as 0.5), hits give high values. The gist of the method: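 cln2 rad14 yeast strain; compound exposure; growth inhibition read vs vehicle controls.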
In the case of `O=C(OC1C2CCC2C2CC21)c1ccc([N+](=O)[O-])cc1[N+](=O)[O-]` (stereo not drawn), the growth inhibition is 6% (inactive).

Turning to `N#CCc1nc2c(s1)C(=O)c1ccccc1C2=O`, the growth inhibition was 30% (inactive).

Regarding `CC1=C(C(=S)Nc2ccc(Cl)c(C(=O)OC(C)C)c2)SCCO1`, the growth inhibition was 25% (inactive).

With `O=C1C(Cl)=C(c2ccc([N+](=O)[O-])cc2)C(=O)c2c(O)cccc21`, the growth inhibition was 82% (active).

`CCOc1ccc2nc(C)cc(C)c2c1`: the growth inhibition was 1% (inactive).

Take `CN(C)CC(O)c1cc(-c2ccc(Cl)cc2)nc2c(Cl)cc(Cl)cc12` (stereo not drawn): the growth inhibition is 9% (inactive).

In the case of `CCCC(=S)N1CCOCC1`, the growth inhibition was -10% (inactive).

In the case of `C/C(=C/CC1CCC2C3=CCC4CC(O)CCC4(C)C3CCC12C)C(C)C(C)C` (stereo not drawn), the growth inhibition is 0% (inactive).

As for `NCC(O)CSc1ccc(Cl)c(Cl)c1` (stereo not drawn), the growth inhibition was 5% (inactive).

On to `CCCCCCCCC(=O)NCCCNCCCNC(=O)CCCCCCCC`, for which the growth inhibition is -22% (inactive).

`O=C1c2ccc(O)cc2C(=O)c2c1ccc(O)c2O`: the growth inhibition was 9% (inactive).

Take `Clc1nc(Cl)c(Cl)c(-c2ccccc2)n1`: the growth inhibition was 17% (inactive).

As for `Cc1ccc(-c2c(C#N)c(-c3ccc(Cl)cc3)c(C#N)c(=O)n2NS(=O)(=O)c2ccccc2)cc1`, the growth inhibition was 53% (inactive).

For `CC(CCC(=O)O)(c1cc(Br)c(O)c(Br)c1)c1cc(Br)c(O)c(Br)c1`, the growth inhibition is -16% (inactive).

For the compound `N#CC(C(=O)CCCC(=O)Nc1ccc(Cl)cc1)c1ccccc1Cl` (stereo not drawn), the growth inhibition is -2% (inactive).

As to `Cc1ccc(S(=O)(=O)S/C(=N\c2ccccn2)Nc2ccccn2)cc1`, the growth inhibition was 14% (inactive).

As for `NC(=O)C1CCCN1C(=O)C1CCCN(Cc2cc(CN3CCCC(C(=O)N4CCCC4C(N)=O)C3)cc(CN3CCCC(C(=O)N4CCCC4C(N)=O)C3)c2)C1` (stereo not drawn), the growth inhibition is -2% (inactive).

For `O=C(/C=C\c1cccc2ccccc12)c1ccccn1`, the growth inhibition is 0% (inactive).

Take `COC(=O)c1cccc2c1C(=O)c1ccccc1-2`: the growth inhibition is -3% (inactive).

For `Cn1c(=S)c2[nH]c(SCCN3CCCCC3)nc2n(C)c1=O`, the growth inhibition was 28% (inactive).

For the compound `CN(C)CCCSc1c2ccccc2nc2cccc([N+](=O)[O-])c12`, the growth inhibition was 12% (inactive).

For `CCCCCCCCN(CCCCCCCC)CC(O)c1cc(-c2ccc(Cl)cc2)nc2c(Cl)cccc12` (stereo not drawn), the growth inhibition is -4% (inactive).

Take `CCCCCCCCCCCCS`: the growth inhibition is -2% (inactive).

Take `COC(=O)c1nc(=S)[nH]c(C(=O)OC)c1C(=O)c1ccc([N+](=O)[O-])cc1`: the growth inhibition is 2% (inactive).

In the case of `Cc1[nH]c2ccccc2c1C1=CC2(C)Nc3ccccc3C2C(C)(C)C1` (stereo not drawn), the growth inhibition was 2% (inactive).

As to `CCCCCCCCN(CCCCCCCC)CC(O)c1cc(-c2ccc(OC)cc2)nc2cc(Cl)ccc12` (stereo not drawn), the growth inhibition is 8% (inactive).

`O=C(CC(C[N+](=O)[O-])c1ccc2c(c1)OCO2)c1ccccc1` (stereo not drawn): the growth inhibition was 4% (inactive).

As to `CN(C)CCN(C)CCC(=O)/C=C/c1ccccc1`, the growth inhibition is 86% (active).

As for `NC(N)=NC(N)=Nc1ccc(-c2ccccc2)cc1`, the growth inhibition was -8% (inactive).

Take `O=[N+]([O-])c1ccccc1NCCO`: the growth inhibition is 2% (inactive).

Regarding `Cn1c2c(c3ccccc31)CCN(CCN1CCN(c3cccc(Cl)c3)CC1)C2=O`, the growth inhibition was 15% (inactive).

Turning to `CC(=O)Oc1c2c(c(C)c3ccccc13)C(=O)c1cccnc1C2=O`, the growth inhibition is 10% (inactive).

For `O=C(/C(=C/c1ccc2c(c1)OCO2)c1ccccc1)c1ccc(OCCN2CCCC2)cc1`, the growth inhibition is -2% (inactive).

With `O=C1C(=O)c2cc(Cl)ccc2-c2ccc(Cl)cc21`, the growth inhibition was -4% (inactive).

In the case of `C/C(=N/NC(=O)Nc1ccc(N=Nc2ccccc2)cc1)c1cccnc1`, the growth inhibition is 36% (inactive).

With `CC(Cl)C(=O)Nc1cc2ccccc2oc1=O` (stereo not drawn), the growth inhibition was 10% (inactive).

For the compound `CC(C)c1ccc2c(c1)CCC1C(C)(CN)CCCC21C` (stereo not drawn), the growth inhibition is -6% (inactive).

Consider `CN(NC1OC(=O)c2ccccc21)c1ccc(C(F)(F)F)cc1[N+](=O)[O-]` (stereo not drawn), for which the growth inhibition was 25% (inactive).

For `CCCC(CC)c1c(O)c(O)c(C(CC)CCC)c(C(CC)CCC)c1C(CC)CCC` (stereo not drawn), the growth inhibition is 18% (inactive).

For the origin of these results see PubChem BioAssay (NCI).
